PostGolgi ctrl: growth inhibition of yeast control strain, primary screen, counter-screen for post-Golgi transport modulator project. 98,000 compounds, 5% hits. efflux-deficient yeast background strain, growth absorbance A615, 16 h. inhibition, % at 10 µM. AID 738, 2007
CYP2C19 activ: human CYP2C19 activators, primary screen, biochemical, luminescence; recombinant CYP2C19, luciferin-H EGE luminescence; active compounds read high; 0 = fully inhibited enzyme, 1 = untreated enzyme; activation factor at 5 µM; 96,000 tested, under 10 active; AID 1025, 2008;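 active = activation factor of at least 2 at 5 µM in the primary screen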;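 note: 0 = wells with 2.5 mM tranylcypromine and 1 = vehicle-only wells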
PostGolgi yeast: phenotypic screen on post-Golgi transport, primary screen. inhibition, % at 10 µM. 98,000 compounds, 0.9% hits. AID 739, 2007. post-Golgi transport phenotypic cell assay;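 note: yeast cells grown in 1536-well plates; yeast grown about 18 h at 30C before absorbance read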
CYP2C9 inh: blockers of cytochrome P450 2C9 activity – biochemical, luminescence, ADME assay, primary screen | inhibition, % at 5 µM | 96,000 compounds, 20% hits | CYP2C9 Supersomes, luciferin-H conversion;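 active = blocking of liver enzyme CYP2C9 beyond about 50% at 5 µM, limit read from the data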
Target sequence (P11712 whole entry, looked up): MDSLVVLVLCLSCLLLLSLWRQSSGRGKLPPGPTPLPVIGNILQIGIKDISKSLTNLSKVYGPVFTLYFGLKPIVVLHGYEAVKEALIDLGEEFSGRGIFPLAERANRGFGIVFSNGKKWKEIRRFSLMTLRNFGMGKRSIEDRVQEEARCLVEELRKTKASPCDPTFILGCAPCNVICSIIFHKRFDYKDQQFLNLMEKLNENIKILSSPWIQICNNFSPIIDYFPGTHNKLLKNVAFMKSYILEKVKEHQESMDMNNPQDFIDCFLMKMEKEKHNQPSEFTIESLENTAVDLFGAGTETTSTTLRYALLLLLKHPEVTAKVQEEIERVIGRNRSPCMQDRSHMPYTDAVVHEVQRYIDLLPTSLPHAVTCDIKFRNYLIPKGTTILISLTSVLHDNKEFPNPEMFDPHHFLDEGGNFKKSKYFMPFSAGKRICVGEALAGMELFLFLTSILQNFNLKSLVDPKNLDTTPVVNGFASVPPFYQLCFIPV
CYP2C19 inhib: blockers of cytochrome P450 2C19 activity – biochemical, luminescence, ADME assay, primary screen; P33261; CYP2C19 Supersomes, luciferin-H EGE luminescence, 30 min; inhibition, % at 5 µM; 96,000 compounds, 21% hits; AID 778, 2007;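 active = CYP2C19 inhibition above a set limit at 5 µM in the primary screen, cut at about 50% in these data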;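 note: plate controls were negative control wells for no effect and 2.5 mM tranylcypromine positive control for full effect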
CYP2C9 activ: human CYP2C9 activators, primary screen, biochemical, luminescence. 96,000 compounds, 1.4% hits. activation factor at 5 µM. recombinant CYP2C9, luciferin-H conversion; active compounds read high; factor 1 = untreated enzyme, 0 = blocked. Cytochrome P450 2C9 (Homo sapiens), P11712;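 active = activation factor of 2 or more for CYP2C9 at a 5 µM dose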;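 note: 0 = sulfaphenazole-blocked wells and 1 = vehicle-only wells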
An asterisk follows results filed as active; . = not tested or not shown. Shown are actives, neighbours in structure and some others; about 32% of the full set was active somewhere. Cut-off read from the data, not from the text of the source, unless noted: active = inhibition above about 30%; inactive = the rest.

SMILES | PostGolgi ctrl | CYP2C19 activ | PostGolgi yeast | CYP2C9 inh | CYP2C19 inhib | CYP2C9 activ
Cn1c(NC(=O)COc2ccccc2)cc(=O)n(C)c1=O | 9 | 0.9 | -4 | 6 | 12 | 0.9
CCCN(CCC)C(C(=O)Nc1cccc(OC)c1)c1ccccc1 (stereo unspecified) | 27 | 0.1 | 4 | 89* | 88* | 0.1
CCN1CCN(S(=O)(=O)c2cccc([N+](=O)[O-])c2)CC1 | 12 | 0.9 | -5 | 33 | 6 | 0.7
COc1cc(S(=O)(=O)NC2CCCCC2)ccc1F | 12 | 0.2 | 5 | -109 | 85* | 2.1*
COc1ccc(C2CC(c3cc(Br)ccc3F)n3nnnc3N2)cc1 (stereo unspecified) | 10 | 0.6 | 17 | 64* | 38 | 0.4
COc1ccc(OC)c(NC(=O)CSc2nnc(CNc3ccc(F)cc3)o2)c1 | 1 | 0.4 | 10 | 1 | 56* | 1
COCC(=O)N(CCc1ccc(OC)c(OC)c1)Cc1nc2ccccc2c(=O)[nH]1 | -4 | 0.4 | -13 | 4 | 58* | 1
COc1cc(C(=O)Nc2ccc3c(c2)OCCO3)ccc1OC(C)C | -9 | 0.4 | -6 | 10 | 55* | 0.9
Cc1[nH]nc2c1C1(CCN(Cc3ccccc3)CC1)C(C#N)=C(N)O2 | -4 | 0.7 | -10 | 22 | 29 | 0.8
S=C1NC(c2ccccc2)=NCN1c1ccccc1 | 24 | 0.1 | 4 | 65* | 95* | 0.4
CCOC(=O)c1cc2sccc2n1CC(=O)c1ccc2c(c1)OCCO2 | 13 | 0.1 | -17 | 96* | 93* | 0
CCCc1cc(=O)n2[nH]c(Cc3ccccc3)nc2n1 | 0 | 1 | -3 | 27 | -3 | 0.7
CCn1c(SCc2nc3ccccc3s2)nnc1-c1cccs1 | 16 | 0 | -6 | 54* | 98* | 0.5
COc1ccc(CNC(=O)c2cc(-c3ccco3)on2)cc1 | -6 | 0.8 | 0 | 15 | 21 | 0.9
COc1cccc(-c2noc(C3CCCN(S(=O)(=O)c4cccc(Cl)c4C)C3)n2)c1 (stereo unspecified) | 6 | 0.6 | -3 | 51* | 40 | 0.5
C=CCn1c(SCc2nc3ccccc3[nH]2)nnc1-c1ccncc1 | 9 | 0.1 | -2 | 46 | 93* | 0.5
O=C(Cn1c(-c2ccco2)nc2ccccc21)N1CCCCC1 | 7 | 1.1 | -11 | -8 | -8 | 1.1
CCOC(=O)c1sc(-c2ccccc2)cc1NC(=O)CSc1nnnn1C | 74* | 1 | 9 | -2 | -2 | 1
COc1ccc(OC)c(N(CC(=O)Nc2cccnc2)S(=O)(=O)c2ccc(OC)c(OC)c2)c1 | 0 | 0.1 | 0 | 90* | 88* | 0.1
CCOC(=O)CNC(=O)c1cc(C)oc1C | -1 | 1 | 2 | -9 | 3 | 1.1
CCCNc1nc(Nc2ccc(C)cc2)nc(N2CCCC2)n1 | 36* | 1 | -5 | 22 | -4 | 0.8
c1ccc(Cn2nnnc2C(c2ccccc2)N2CCN(c3nc4ccccc4s3)CC2)cc1 (stereo unspecified) | 1 | 0.4 | -1 | 65* | 58* | 0.4
COc1ccc2c(c1)cc(C(=O)O)n2C | 4 | 1.1 | 9 | -16 | -10 | 1.2
CCNC(=S)NNC(=O)c1cc(CC(C)C)nc2ccccc12 | 6 | 0.9 | -5 | 64* | 10 | 0.4
O=C(CS(=O)(=O)c1c[nH]c2ccccc12)N1CCCc2ccccc21 | 3 | 0.1 | 3 | -81 | 94* | 1.8
SMILES | PostGolgi ctrl | CYP2C19 activ | PostGolgi yeast | CYP2C9 inh | CYP2C19 inhib | CYP2C9 activ
O=C(CN(Cc1ccccc1)S(=O)(=O)c1ccc2c(c1)OCCO2)Nc1ccc2c(c1)OCCO2 | 18 | 0.6 | -1 | 96* | 43 | 0
O=C1CCc2cc(S(=O)(=O)N3CCC(C(=O)Nc4nccs4)CC3)ccc2N1 | 20 | 1.2 | 6 | -9 | -16 | 1.1
CC(C)Cn1c(SCC(=O)NC(=O)NC2CCCC2)nc2ccccc21 | 11 | 0.6 | -12 | 43 | 42 | 0.6
Cc1ccc(C(=O)CCNc2ccccc2)o1 | -2 | 0.7 | -3 | -1 | 35 | 1
COc1ccc(N(Cc2cc3cccc(C)c3[nH]c2=O)S(C)(=O)=O)cc1 | 4 | 1 | -3 | -12 | -2 | 1.1
COc1cc(C)c(CNc2cccc(C)c2)cc1C | 1 | 0.1 | -12 | 71* | 93* | 0.3
Cc1sc(NC(=O)c2ccco2)c(C(c2cccnc2)N2CCCC2)c1C (stereo unspecified) | 39* | 0.7 | 0 | 53* | 33 | 0.5
CC1CCCCC1NC(=O)CSc1nc2ccccc2c(=O)n1Cc1ccco1 (stereo unspecified) | . | 0.9 | . | 4 | 14 | 1
C=CCn1c(SCC(=O)c2ccc(OC)cc2)nnc1-c1cc2cccc(OC)c2o1 | 2 | 0.8 | -7 | -11 | 21 | 1.1
Cc1nnc(SCc2ccc(Cl)cc2Cl)[nH]c1=O | 15 | 0.9 | -5 | 80* | 11 | 0.2
CCOC(=O)C1=C(Nc2ccc(Br)cc2)CC(C)(O)C(C(=O)OCC)C1c1ccccc1 (stereo unspecified) | 10 | 1.1 | -4 | -11 | -10 | 1.1
CCOc1ccc2nc(SCc3ccccc3C#N)sc2c1 | 7 | 0.5 | -4 | -147 | 51* | 2.5*
CC(=O)N(NC(=O)c1ccccc1Cl)C1CC(=O)N(c2ccc(C)cc2)C1=O (stereo unspecified) | 3 | 0.8 | -2 | 16 | 18 | 0.8
CCOc1ccc(/C(O)=C2\C(=O)C(=O)N(CCOCCO)C2c2ccccc2OC)cc1 (stereo unspecified) | -2 | 1.1 | 0 | -5 | -14 | 1
COc1ccc(N(Cc2cc(=O)[nH]c3ccccc23)C(=O)c2ccco2)cc1 | 3 | 0.9 | -5 | 63* | 5 | 0.4
CN1CCN(S(=O)(=O)c2ccc(-c3noc(C4CCN(S(C)(=O)=O)CC4)n3)cc2)CC1 | 2 | 1.1 | -2 | -9 | -5 | 1.1
C=CCN1C(=O)CSc2ccc(C(=O)OCC)cc21 | 10 | 0.9 | 1 | 13 | 13 | 0.9
O=C(Cn1ncc2c1-c1ccccc1OC2)N(Cc1ccco1)C1CCCCC1 | 32* | 0.8 | 1 | 36 | 19 | 0.6
Cc1ccc(Cl)cc1N(CC(=O)N1CCCCCC1)S(C)(=O)=O | 4 | 0.7 | 3 | -2 | 27 | 1
Cn1c(NC(=O)c2ccccc2NC(=O)C(C)(C)C)nc2ccccc21 | 12 | 1.1 | 3 | 8 | -14 | 0.9
Cc1ccc(OCCSc2cc(C)nc(N)n2)cc1 | -1 | 0.3 | -3 | 25 | 72* | 0.8

Screening results as filed in PubChem BioAssay.
